Test results as given in PubChem BioAssay (NCATS).
Records with an inconclusive call do not appear. Active and inactive are the calls of the source. Unless noted, the call rests on the fitted dose curve; in most records, active means well fitted curve in the direction sought with a large enough effect; inconclusive means small, poorly fitted or top-dose-only effect, or another doubt; inactive means no such curve, though single readings can be large; an effect the other way counts as inactive or inconclusive.

How the values were obtained:
[1] = target: Cytochrome P450 2C9 (Homo sapiens) (UniProt P11712); experiment: qHTS Assay for Inhibitors and Substrates of Cytochrome P450 2C9 (AID 883); further: potency means the concentration at half of the fitted maximal effect; nearly all actives have a fitted effect of over 60% in size
Chain of Cytochrome P450 2C9 (Homo sapiens) (P11712 whole entry, looked up): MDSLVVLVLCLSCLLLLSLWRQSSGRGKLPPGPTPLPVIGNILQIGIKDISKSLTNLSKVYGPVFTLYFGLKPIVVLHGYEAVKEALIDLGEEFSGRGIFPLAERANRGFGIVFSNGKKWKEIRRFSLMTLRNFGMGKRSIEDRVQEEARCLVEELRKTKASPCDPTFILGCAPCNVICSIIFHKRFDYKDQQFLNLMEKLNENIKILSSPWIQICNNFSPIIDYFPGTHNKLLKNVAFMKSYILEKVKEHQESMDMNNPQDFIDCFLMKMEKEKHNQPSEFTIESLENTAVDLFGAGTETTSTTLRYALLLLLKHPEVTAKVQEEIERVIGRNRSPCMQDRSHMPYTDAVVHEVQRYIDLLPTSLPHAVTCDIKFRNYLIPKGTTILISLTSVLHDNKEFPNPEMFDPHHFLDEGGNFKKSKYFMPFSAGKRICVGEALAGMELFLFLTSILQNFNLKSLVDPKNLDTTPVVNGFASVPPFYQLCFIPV
In short: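 A luminogenic readout tracked human CYP2C9 (10nM) converting deoxyluciferin (100uM, at KM) in 25mM KPO4 during 60 min at 37C with regenerated NADPH. Values normalized to 57uM sulphaphenazole as complete inhibition.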

[2] = target: Alpha-galactosidase (Coffea arabica) (UniProt Q42656); experiment: Counterscreen for Glucocerebrosidase Inhibitors: qHTS Assay for Coffee Bean alpha-Galactosidase at pH 4.5 (AID 957);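 further: plate controls were enzyme alone for no effect and no enzyme for full effect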
Chain of Alpha-galactosidase (Coffea arabica) (Q42656 whole entry, looked up): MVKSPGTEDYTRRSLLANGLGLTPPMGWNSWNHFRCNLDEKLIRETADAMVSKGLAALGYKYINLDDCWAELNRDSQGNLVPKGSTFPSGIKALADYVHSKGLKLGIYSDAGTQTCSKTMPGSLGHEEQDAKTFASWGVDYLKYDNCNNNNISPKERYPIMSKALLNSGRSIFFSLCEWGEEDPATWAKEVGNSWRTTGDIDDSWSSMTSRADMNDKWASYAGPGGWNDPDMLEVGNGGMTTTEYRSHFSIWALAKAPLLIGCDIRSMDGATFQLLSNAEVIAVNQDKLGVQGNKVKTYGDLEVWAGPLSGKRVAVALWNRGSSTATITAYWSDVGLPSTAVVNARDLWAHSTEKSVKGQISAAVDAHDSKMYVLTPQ
In short: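 Quantitative HTS of compounds (0.7 nM to 77 uM) against coffee bean alpha-galactosidase at pH 4.5, measuring 4-methylumbelliferone fluorescence released from 80 uM substrate.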

[3] = target: Alpha-galactosidase (Coffea arabica) (UniProt Q42656); experiment: Counterscreen for Glucocerebrosidase Inhibitors: qHTS Assay for Coffee Bean alpha-Galactosidase at pH 5.9 (AID 998);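 further: plate controls were uninhibited enzyme for no effect and no-enzyme basal signal for full effect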
In short: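 In 50 mM citric acid pH 5.9 with 0.005% Tween-20, coffee bean enzyme hydrolyses 80 uM 4-MU alpha-D-galactopyranoside over 20 min at RT. Activity is normalized to controls; AC50 comes from Hill-modelled concentration-response data.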

[4] = qHTS Assay for Lipid Storage Modulators (AID 1519; calls by dose curve; on activity change, negative = inhibition: on the % scale 0 is the no-effect control and ±100 the full control effect); settings: Drosophila S3 cells, BODIPY lipid droplet/cell ratio, laser cytometry, cells loaded with oleic acid
In short: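 Cells seeded at 5,000 per well were treated with compounds over a concentration series and loaded with oleic acid (400 uM, as added). Lipid droplet fluorescence (488 nm excitation, 500-530 nm channel) was read by laser-scanning cytometry and normalized to 20 uM Triacsin C.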

[5] = target: DNA dC->dU-editing enzyme APOBEC-3G (Homo sapiens) (UniProt Q9HC16); experiment: qHTS for inhibitors of Vif-A3G interactions: Validation (AID 588379); further: 0% is about no effect
Chain of DNA dC->dU-editing enzyme APOBEC-3G (Homo sapiens) (Q9HC16 whole entry, looked up): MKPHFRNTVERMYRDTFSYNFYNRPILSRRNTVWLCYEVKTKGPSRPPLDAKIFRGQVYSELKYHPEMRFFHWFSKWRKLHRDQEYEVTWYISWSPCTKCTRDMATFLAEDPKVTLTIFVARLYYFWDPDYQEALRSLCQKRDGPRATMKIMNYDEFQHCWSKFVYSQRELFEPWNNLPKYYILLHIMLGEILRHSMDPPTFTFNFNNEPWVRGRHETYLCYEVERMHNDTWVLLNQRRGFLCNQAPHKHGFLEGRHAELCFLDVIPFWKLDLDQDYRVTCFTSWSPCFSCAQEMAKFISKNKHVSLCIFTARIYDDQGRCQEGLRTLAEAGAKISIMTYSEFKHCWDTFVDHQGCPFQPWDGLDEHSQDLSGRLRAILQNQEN
In short: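 Yellow fluorescence (Ex 488, Em 500-530) of Vif-coexpressing HeLa A3G-eYFP cells, scanned by Acumen cytometer, reports blocked A3G degradation. Cells plated at 700/well overnight at 37 deg C before compound addition, then a further overnight compound incubation at 37 deg C.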

[6] = target: Cytochrome P450 3A4 (Homo sapiens) (UniProt P08684); experiment: qHTS Assay for Inhibitors and Substrates of Cytochrome P450 3A4 (AID 884); further: nearly all actives have a fitted effect of over 50% in size; further: potency means the concentration at half of the fitted maximal effect; on activity change, negative = inhibition: on the % scale 0 is the no-effect control and ±100 the full control effect
Chain of Cytochrome P450 3A4 (Homo sapiens) (P08684 whole entry, looked up): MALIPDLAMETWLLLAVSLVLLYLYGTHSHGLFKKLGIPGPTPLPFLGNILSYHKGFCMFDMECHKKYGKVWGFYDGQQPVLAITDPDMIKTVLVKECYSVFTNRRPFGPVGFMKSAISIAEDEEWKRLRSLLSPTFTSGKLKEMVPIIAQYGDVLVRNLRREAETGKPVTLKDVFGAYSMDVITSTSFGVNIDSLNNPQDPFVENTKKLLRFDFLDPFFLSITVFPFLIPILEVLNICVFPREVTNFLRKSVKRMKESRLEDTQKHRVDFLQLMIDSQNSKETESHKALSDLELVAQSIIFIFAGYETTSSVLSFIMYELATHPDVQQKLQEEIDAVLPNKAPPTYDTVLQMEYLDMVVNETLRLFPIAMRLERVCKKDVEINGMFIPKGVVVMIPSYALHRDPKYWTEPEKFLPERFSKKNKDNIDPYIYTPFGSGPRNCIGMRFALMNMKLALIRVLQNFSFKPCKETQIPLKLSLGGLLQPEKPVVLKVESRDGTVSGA
In short: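 Luminescent readout of luciferin produced by CYP3A4 (20 nM) dealkylation of Luciferin-PPXE, 25 uM (its KM). NADPH-driven reaction ran 60 min at RT after 10 min compound preincubation; data scaled to 57 uM ketoconazole as 100% inhibition.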

[7] = Confirmation and Secondary Assay for Modulators of Hemoglobin Beta Chain Splicing at IVS2 654 locus (AID 910);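 further: per-well total GFP intensity by laser scanning cytometry after 2-day treatment; % of control where 0% means no effect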
In short: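 HeLa cells stably carrying EGFP interrupted by mutant beta-globin IVS2-654 intron (CMV-driven) were treated with compound for 2 days at 37C; corrected splicing was scored as total peak GFP intensity per well (488 nm excitation, 500-520 nm emission).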

[8] = target: Cytochrome P450 3A4 (Homo sapiens) (UniProt P08684); experiment: qHTS Assay for Activators of Cytochrome P450 3A4 (AID 885); further: nearly all actives have a fitted effect of over 65% in size
In short: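 Using 20nM recombinant human CYP3A4 in potassium phosphate (200mM), substrate Luciferin-PPXE at 25uM, luminescent luciferin detection followed a 60-min RT NADPH reaction; data scaled to 57 uM ketoconazole.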

[9] = Confirmation and Secondary Assay for Modulators of Hemoglobin Beta Chain Splicing at IVS2 705 locus (AID 930);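 further: HeLa cells stably expressing the EGFP-705 splicing reporter; GFP fluorescence per well restored by corrected splicing of the IVS2-705 intron in EGFP; % of control where 0% means no effect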
In short: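 Stable HeLa line with EGFP disrupted by mutant beta-globin intron 2 (705). Overnight attachment, then 2 days of compound at 37C, 5% CO2. Signal: peak GFP intensity summed over objects 5-250 µm.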

[10] = target: Bile acid receptor (Homo sapiens) (UniProt Q96RI1); experiment: qHTS assay for small molecule agonists of farnesoid X receptor signaling (AID 588527; calls by dose curve;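 further: 0% = vehicle basal and 100% = reference agonist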); settings: HEK293T FXR-UAS-bla, beta-lactamase ratio, 16 h; stronger effect = higher value
Chain of Bile acid receptor (Homo sapiens) (Q96RI1 whole entry, looked up): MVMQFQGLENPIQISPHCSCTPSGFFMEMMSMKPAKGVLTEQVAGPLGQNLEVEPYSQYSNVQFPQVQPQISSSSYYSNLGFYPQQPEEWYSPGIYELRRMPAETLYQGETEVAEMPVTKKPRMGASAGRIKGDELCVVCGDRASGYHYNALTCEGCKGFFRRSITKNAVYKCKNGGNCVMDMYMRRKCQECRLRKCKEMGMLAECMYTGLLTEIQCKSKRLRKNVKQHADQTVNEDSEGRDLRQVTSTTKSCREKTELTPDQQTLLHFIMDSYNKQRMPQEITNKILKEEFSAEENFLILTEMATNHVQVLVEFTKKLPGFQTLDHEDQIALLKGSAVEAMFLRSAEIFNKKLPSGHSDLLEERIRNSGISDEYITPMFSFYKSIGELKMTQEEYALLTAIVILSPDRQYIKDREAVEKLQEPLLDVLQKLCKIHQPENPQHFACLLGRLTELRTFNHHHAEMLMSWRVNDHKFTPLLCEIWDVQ
In short: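 Quantitative HTS used FXR-UAS-bla HEK293T cells with 16 h compound incubation at 37 C. EC50 values came from concentration-response curves normalized to chenodeoxycholic acid.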

[11] = qHTS assay for small molecule antagonists of retinoid X receptor alpha signaling (AID 588546; active means well fitted inhibition curve with a large enough effect in the signal ratio, with a control signal flat, not every such curve was filed as active; the % refers to the signal ratio; further: potency means the concentration at half of the fitted maximal effect;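 on max response: cells stimulated with 9-cis-retinoic acid as agonist; on the % scale 0 is the no-effect control and ±100 the full control effect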); settings: HEK293T RXRa-UAS-bla, beta-lactamase ratio, antagonist mode; measured here: W530 green channel, cytotoxicity proxy
In short: (§1)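 Beta-lactamase reporter inhibition, read as CCF4 fluorescence ratio (ex 405, em 460/530 nm) after 2 h at RT. HEK293T UAS-bla cells, 2500/well, were stimulated with 9-cis-RA at 500 or 100 nM final alongside test compound for 18 h at 37 C.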

[12] = target: Retinoic acid receptor RXR-alpha (Homo sapiens) (UniProt P19793); experiment: as above; settings: HEK293T RXRa-UAS-bla, beta-lactamase ratio, antagonist mode
Chain of Retinoic acid receptor RXR-alpha (Homo sapiens) (P19793 whole entry, looked up): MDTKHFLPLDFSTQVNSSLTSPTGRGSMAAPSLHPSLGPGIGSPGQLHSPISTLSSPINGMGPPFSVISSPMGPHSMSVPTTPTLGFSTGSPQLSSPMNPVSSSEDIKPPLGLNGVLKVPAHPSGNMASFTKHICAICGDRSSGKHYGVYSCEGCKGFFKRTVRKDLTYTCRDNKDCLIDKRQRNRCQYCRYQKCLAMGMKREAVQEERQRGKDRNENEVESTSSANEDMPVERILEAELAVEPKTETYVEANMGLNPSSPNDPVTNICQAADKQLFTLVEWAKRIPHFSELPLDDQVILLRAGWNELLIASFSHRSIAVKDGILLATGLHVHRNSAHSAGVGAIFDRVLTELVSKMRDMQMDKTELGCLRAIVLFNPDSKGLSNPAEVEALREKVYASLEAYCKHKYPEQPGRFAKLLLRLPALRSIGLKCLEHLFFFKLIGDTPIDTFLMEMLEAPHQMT
In short: as §1

[13] = qHTS assay for small molecule activators of the p53 signaling pathway (AID 651743; active means well fitted activation curve with a large enough effect in the signal ratio, not every such curve was filed as active; the % refers to the signal ratio; further: potency means the concentration at half of the fitted maximal effect); settings: HCT-116 p53RE-bla, beta-lactamase FRET ratio, 16 h; activation: stronger effect = higher value
In short: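 Here HCT-116 cells with an integrated p53-responsive beta-lactamase gene were incubated with compounds (16 hours, 37 C) after a 5-hour plating period; beta-lactamase activity was detected as fluorescence intensity via B/G FRET substrate.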

[14] = qHTS assay for small molecule activators of the nuclear factor-kappa B (NF-kB) signaling pathway (AID 651749; active means well fitted activation curve with a large enough effect in the signal ratio; the % refers to the signal ratio; further: % of control where 0% means no effect); settings: NF-kB-bla ME-180 cells, beta-lactamase FRET ratio, 16 h; activation: stronger effect = higher value
In short: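 Beta-lactamase reporter expression, controlled by NF-kB response elements in ME-180 cells, was quantified fluorometrically via FRET disruption; cells at 2,000/well had been incubated with 23 nL test compound for 16 hr.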

[15] = qHTS assay for environmental chemicals that activate the Aryl hydrocarbon Receptor (AhR) signaling pathway (AID 651777); settings: 1A2-DRE human hepatoma cells, luciferase, 24 h; activation: stronger effect = higher value; further: % of control where 0% means no effect; nearly all actives have a fitted effect of over 15% in size
In short: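 Induction of CYP1A2 transcription through AhR is detected by luciferase in 1A2-DRE hepatoma cells. Compounds or DMSO act for 24 hr at 37 C before a 30 min One-Glo step at room temperature.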

[16] = target: Peroxisome proliferator-activated receptor alpha (Homo sapiens) (UniProt Q07869); experiment: qHTS assay for small molecule agonists of the peroxisome proliferator-activated receptor alpha (PPARalpha) signaling pathway (AID 651778); settings: PathHunter PPARalpha complementation, chemiluminescence, 6 h; stronger effect = higher value; further: % of control where 0% means no effect
Chain of Peroxisome proliferator-activated receptor alpha (Homo sapiens) (Q07869 whole entry, looked up): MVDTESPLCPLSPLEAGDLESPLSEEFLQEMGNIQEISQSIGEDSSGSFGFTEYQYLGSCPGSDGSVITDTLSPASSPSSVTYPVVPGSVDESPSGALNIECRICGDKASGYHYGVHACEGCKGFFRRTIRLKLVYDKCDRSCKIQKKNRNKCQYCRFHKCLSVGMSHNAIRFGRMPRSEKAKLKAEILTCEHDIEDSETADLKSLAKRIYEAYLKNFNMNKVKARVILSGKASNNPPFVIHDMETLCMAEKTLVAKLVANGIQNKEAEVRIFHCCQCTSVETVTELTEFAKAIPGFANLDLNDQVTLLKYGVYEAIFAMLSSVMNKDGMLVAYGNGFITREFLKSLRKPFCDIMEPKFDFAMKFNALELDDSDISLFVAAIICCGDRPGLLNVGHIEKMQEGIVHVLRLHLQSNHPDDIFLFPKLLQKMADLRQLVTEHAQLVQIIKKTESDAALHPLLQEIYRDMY
In short: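 Cells plated at 2,000/well and held overnight at 37 C, 5% CO2, then compound added by pin tool for 6 hr; after PathHunter detection reagent and 60 min at room temperature, chemiluminescence from enzyme complementation was read.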

[17] = qHTS assay for small molecule agonists of the antioxidant response element (ARE) signaling pathway measured by Nrf2-dependant transcriptional activity (AID 720636; active means well fitted curve in the direction sought with a large enough effect in the repeat runs; an effect the other way counts as inactive or inconclusive;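 further: HepG2 cells with an ARE-driven luciferase reporter; % of control where 0% means no effect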)
In short: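 We exposed ARE-luc HepG2 cells, seeded in assay medium with 1% dialyzed FBS and allowed 6 hr to adhere, to test compounds overnight (16 hr, 37 C) before measuring luciferase with ONE-Glo.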

[18] = measured here: cell count channel max response
[19] = measured here: lipid channel max response

COc1cc([C@H]2c3cc4c(cc3[C@@H](O)[C@@H]3COC(=O)[C@H]23)OCO4)cc(OC)c1OC
Potency [1]: 1.26 µM (active) | outcome [2]: inactive | outcome [3]: inactive | activity change, negative = inhibition ([4]; at 25.7 µM (top of the series)): -6.44% (inactive) | max response [4, 18]: -10.2% | max response [4, 19]: -15%

O=C1CC2OCC=C3CN4CC[C@]56c7ccccc7N1[C@H]5[C@H]2C3C[C@H]46 (stereo not given in full)
activity change, negative = inhibition ([4]; at 57.5 µM (top of the series)): 9.09% (inactive) | max response [4, 18]: 14.5% | max response [4, 19]: 20.7% | outcome [5]: inactive

CC(=O)OC1CC[C@@]2(C)C3CC[C@]4(C)C(=O)CCC4C3CC[C@H]2C1 (stereo not given in full)
Potency [6]: inactive | Potency [7]: inactive | activity change, negative = inhibition ([4]; at 57.5 µM (top of the series)): -0.903% (inactive) | max response [4, 18]: -8.94% | max response [4, 19]: -14.8%

CCN1C[C@@]2(COC)C3[C@@H](OC)C4[C@@H]1[C@@]3(C1C[C@@]3(O)[C@H](OC(=O)c5ccccc5)C1[C@]4(OC(C)=O)[C@@H](O)[C@@H]3OC)[C@@H](OC)C[C@H]2O (stereo not given in full)
Potency [8]: inactive | activity change, negative = inhibition ([4]; at 57.5 µM (top of the series)): 0.0984% (inactive) | max response [4, 18]: -8.1% | max response [4, 19]: -8.3% | outcome [5]: inactive

C[C@@]12CCC3C(CCC4=CC(=O)CC[C@]43C)C1CCC2O (stereo not given in full)
Potency [6]: inactive | Potency [7]: inactive | Potency [9]: inactive | activity change, negative = inhibition ([4]; at 57.5 µM (top of the series)): -1.38% (inactive) | max response [4, 18]: 0.874% | max response [4, 19]: 1.24%

CC(C)c1ccc2c(c1O)CCC1C3=C(CC[C@]21C)C(=O)OC3 (stereo not given in full)
Potency [6]: 15.8 µM (active) | Potency [8]: inactive | Potency [7]: inactive | Potency [9]: inactive | activity change, negative = inhibition ([4]; at 57.5 µM (top of the series)): 1.46% (inactive) | max response [4, 18]: -9.02% | max response [4, 19]: -0.042%

COc1cc2c(cc1OC)C(C)NCC2 (stereo not given)
Potency [6]: inactive | Potency [7]: inactive | activity change, negative = inhibition ([4]; at 57.5 µM (top of the series)): 4.92% (inactive) | max response [4, 18]: 20% | max response [4, 19]: 26% | outcome [5]: inactive

C#CCOS(=O)OC1CCCCC1Oc1ccc(C(C)(C)C)cc1 (stereo not given)
Potency [7]: inactive | activity change, negative = inhibition ([4]; at 57.5 µM (top of the series)): 5.08% (inactive) | max response [4, 18]: 0.489% | max response [4, 19]: 8.3% | activation [10]: 6.98% (inactive) | max response [11]: 24.4% | Potency [12]: 7.08 µM (active) | Potency [13]: 5.62 µM (active) | activation [14]: 7.07% (inactive) | activation [15]: 0.168% (inactive) | max response [16]: -1.77% (inactive) | outcome [17]: inactive

O=c1ccc2cc(OC3OC(CO)C(O)C(O)C3O)c(O)cc2o1 (stereo not given)
activity change, negative = inhibition ([4]; at 57.5 µM (top of the series)): -4.17% (inactive) | max response [4, 18]: -25.8% | max response [4, 19]: -27.2% | outcome [5]: inactive
